PTPN22 act – LYP phosphatase activators, primary screen, biochemical, DiFMUP fluorescence, 2 µM | Tyrosine-protein phosphatase non-receptor type 22 (Homo sapiens), Q9Y2R2 | recombinant LYP; 0 = plate median, 100 = signal doubled | activation, % at 2 µM | 96,000 tested, 0.11% active;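 active = activation at 2 µM above a set limit, the mean plus 5 SD, cut at about 37% in these data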
FAK blocker – FAK kinase inhibitors, primary screen, biochemical. 97,000 tested, 0.84% active. biochemical FAK kinase activity assay. inhibition, %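 (tested at 7 µM)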. AID 727, 2007. Focal adhesion kinase 1 (Homo sapiens), Q05397; in the data active = inhibition above about 19%
PTPN22 inh 2 – PTPN22 phosphatase inhibitors, primary screen, biochemical, DiFMUP fluorescence, 2 µM; inhibition, % at 2 µM; 96,000 tested, 0.21% active; AID 640, 2007; recombinant LYP catalytic domain; Tyrosine-protein phosphatase non-receptor type 22 (Homo sapiens), Q9Y2R2;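 active = inhibition at 2 µM at or above a set limit, the screen mean plus 3 SD, cut at about 24% in these data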
Plk1 PBD FP – Plk1 polo box domain binding inhibitors, primary screen, biochemical, fluorescence polarization | Plk1 PBD phosphopeptide binding | inhibition, %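 (tested at about 20 µM)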 | 97,000 tested, 0.13% active; in the data active = inhibition above about 34%, passing the limit was not always enough
EphB4 ephrin blk – EphB4-ephrin-B2 interaction antagonists, primary screen, biochemical, TNYL-RAW peptide probe, fluorescence polarization; Ephrin type-B receptor 4 (Homo sapiens), P54760; EphB4 LBD / TNYL-RAW-Alexa532 peptide; inhibition, % at 7 µM; 97,000 tested, 0.15% active; AID 720, 2007;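 active = inhibition above the screen-wide mean inhibition plus 3 SD, cut at about 15% in these data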
Target sequence (P54760 whole entry, looked up, the tested form may be a part): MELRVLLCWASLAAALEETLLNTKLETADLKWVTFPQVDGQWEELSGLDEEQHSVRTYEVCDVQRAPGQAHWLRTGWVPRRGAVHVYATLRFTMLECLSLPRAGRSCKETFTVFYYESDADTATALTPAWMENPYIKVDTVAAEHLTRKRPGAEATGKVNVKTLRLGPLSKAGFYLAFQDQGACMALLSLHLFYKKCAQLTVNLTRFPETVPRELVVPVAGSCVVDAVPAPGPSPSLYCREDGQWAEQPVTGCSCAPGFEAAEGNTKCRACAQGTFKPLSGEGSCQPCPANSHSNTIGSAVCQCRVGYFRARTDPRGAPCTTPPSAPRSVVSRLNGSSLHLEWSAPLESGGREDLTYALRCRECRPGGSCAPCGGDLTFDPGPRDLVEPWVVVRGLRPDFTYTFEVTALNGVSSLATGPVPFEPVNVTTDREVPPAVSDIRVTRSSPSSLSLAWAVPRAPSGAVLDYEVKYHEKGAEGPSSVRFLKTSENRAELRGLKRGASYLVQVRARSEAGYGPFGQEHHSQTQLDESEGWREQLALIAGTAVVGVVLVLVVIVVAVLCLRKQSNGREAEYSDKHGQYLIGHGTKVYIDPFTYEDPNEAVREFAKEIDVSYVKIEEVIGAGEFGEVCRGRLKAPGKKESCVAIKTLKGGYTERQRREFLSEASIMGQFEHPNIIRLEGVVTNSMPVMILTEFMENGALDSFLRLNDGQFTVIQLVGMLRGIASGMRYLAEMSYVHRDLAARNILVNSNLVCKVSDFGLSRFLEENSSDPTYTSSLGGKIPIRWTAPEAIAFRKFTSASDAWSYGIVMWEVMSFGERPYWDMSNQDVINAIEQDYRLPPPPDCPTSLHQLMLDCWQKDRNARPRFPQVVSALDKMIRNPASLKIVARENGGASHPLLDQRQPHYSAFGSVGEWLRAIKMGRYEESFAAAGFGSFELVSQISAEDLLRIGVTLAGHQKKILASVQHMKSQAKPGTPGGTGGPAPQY
PLK1 inh – human PLK1 kinase inhibitors, primary screen, biochemical, TR-FRET. Serine/threonine-protein kinase PLK1 (Homo sapiens), P53350. recombinant PLK1 kinase, TR-FRET peptide phosphorylation. inhibition, % at 10 µM. 97,000 tested, 0.53% active. AID 619, 2007;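 active = inhibition of 50% or more in the single-concentration screen; inactive = inhibition below 50%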
Redox H2O2 DR – redox cycling hydrogen peroxide generation, dose response, artefact control for Plk1 PBD inhibitor project, biochemical; shares compounds with Plk1 PBD FP; redox cycling H2O2 generation, DTT, counter-screen; EC50, µM; 120 tested, under 10 active
LYP act confirm – retest of PTPN22 activators, confirmation, biochemical, DiFMUP fluorescence, single concentration. shares compounds with PTPN22 act. Recombinant LYP, activation; zero set by plate's median compound well. activation, % at 2 µM. 100 tested, under 10 active
Of the large screens only hits and unclear results are named; the others gave an inactive call (follow-up assays come after a bar, where shown). Shown are actives, neighbours in structure and some others; about 1.7% of the full set was active somewhere. Unless noted, no rule for the calls is given here.

COC(=O)CN(c1ccc(F)cc1)S(=O)(=O)c1ccc2c(c1)OCCO2	none
O=C(O)COc1ccc(Br)cc1/C=N/O	Plk1 PBD FP 45 | Redox H2O2 DR inactive
Cc1cccc(NC(=O)CSc2nnc(Cn3cnc4ccccc43)o2)c1	PTPN22 act 38 | LYP act confirm inactive
Nc1cc(N)nc(SCC(=O)c2ccccc2)n1	PTPN22 act 43 | LYP act confirm inactive
CCOC(=O)N1CCC(=NNS(=O)(=O)c2cccc([N+](=O)[O-])c2)CC1	none
CCOC(=O)Cc1c(C)[nH]c(=S)[nH]c1=O	none
Cc1ccccc1OCC(=O)OC(C)CN1CCN(C)CC1 (centres undefined)	PTPN22 act 48 | LYP act confirm inactive
Cc1ccc(N(CC(=O)N2CCN(C3CCCCC3)CC2)S(=O)(=O)c2cccnc2)cc1	none
CC1Cn2c(nnc2-c2cc3ccccc3cc2O)S1 (centres undefined)	Plk1 PBD FP 57 | Redox H2O2 DR inactive
NC(=O)C1CCN(C(=O)Nc2ccccc2)CC1	none
CCC(C)N(C(=O)Cn1nnc2ccccc21)C(C(=O)Nc1ccc(F)cc1)c1cccc(OC)c1 (centres undefined)	none
CC(Sc1ccc(Cl)cc1)C(=O)NCc1cccnc1 (centres undefined)	PTPN22 act 37 | LYP act confirm inactive
Cc1nc2cccc(C)n2c(=O)c1Cl	Plk1 PBD FP 42 | Redox H2O2 DR inactive
CNC(=O)CC(C(=O)O)c1ccc(OCC(C)C)cc1 (centres undefined)	Plk1 PBD FP 64 | Redox H2O2 DR inactive
CCOC(=O)CSc1nc2sc(C)c(C)c2c(=O)[nH]1	none
COc1cc(/C=C(/C#N)c2nc3ccccc3[nH]2)ccc1OCc1ccc(C(=O)O)o1	none
CCN1C(=O)/C(=C/c2nc3ccccc3c(=O)n2-c2ccccc2)c2ccccc21	Plk1 PBD FP 57 | Redox H2O2 DR inactive
CCCc1nc(SCc2cccnc2)c2c(=O)n(C)c(=O)n(C)c2n1	none
Cc1ccc(-n2nnnc2SCc2ccccn2)cc1C	none
O=C(CSCC(=O)N1CCCCC1)OCC(=O)c1c[nH]c2ccccc12	none
CCOc1ccc2cc(/C=C/C(=O)c3ccco3)c(Cl)nc2c1	none
CNc1nc(C)c(C(=O)OCc2ccccc2)s1	none
CCN1C(=O)C2C(c3cccc(F)c3)NC(CC)(C(=O)OC)C2C1=O (centres undefined)	PTPN22 act 42 | LYP act confirm inactive
COCCn1c(CN2CCN(c3ccccc3)CC2)nc2c1c(=O)n(C)c(=O)n2C	none
CCOC(=O)c1[nH]c(C)c(C(=O)NC)c1C	none
NC(=O)C1CCN(C2=C(Cl)C(=O)c3ccccc3C2=O)CC1	Plk1 PBD FP 66 | Redox H2O2 DR inactive
Cc1nnc(NC(=O)c2ccccc2F)s1	PTPN22 act 38 | LYP act confirm inactive
COc1ccc(S(=O)(=O)N(C)CC(=O)Nc2ccccc2C(F)(F)F)cc1	Plk1 PBD FP 35 | Redox H2O2 DR inactive
Cc1onc(-c2c(F)cccc2Cl)c1C(=O)NC1CCSC1=O (centres undefined)	none
CC(=O)Nc1nc(C2COc3ccccc3O2)cs1 (centres undefined)	PTPN22 act 41 | LYP act confirm inactive
CC1CCCC(N2C(=O)NC(NC(=O)c3ccco3)(C(F)(F)F)C2=O)C1C (centres undefined)	none
Cc1cccc(CSc2ncc(CO)n2C)c1	PTPN22 act 38 | LYP act confirm inactive
O=C1c2ccccc2C(=O)N1c1n[nH]c(CCc2ccccc2)n1	PTPN22 act 43 | LYP act confirm inactive
CC1CCCC(NC2CCCCNC2=O)C1 (centres undefined)	Plk1 PBD FP 43 | Redox H2O2 DR inactive
Cc1[nH]n2c(=O)cc(C(C)C)nc2c1-c1ccccc1	none
CNC(=O)CC(C(=O)O)c1ccc(OC(C)C)cc1 (centres undefined)	none
Cc1ccc(NC(=O)C2CC=CCC2C(=O)N2CCCCC2)cc1 (centres undefined)	Plk1 PBD FP 43 | Redox H2O2 DR inactive
Cc1[nH]n2c(=O)cc(-c3ccc([N+](=O)[O-])cc3)nc2c1-c1ccccc1	Plk1 PBD FP 35 | Redox H2O2 DR inactive
Cc1ccc(Nc2c3c(nc4ncnn24)CCC3)cc1	none
CC(=O)N(Cc1c(C#N)c2ccccc2n1C)c1ccccc1	none
O=C1CN(c2ccc(Br)cc2)C(=O)N1CC(=O)N1CCCc2ccccc21	Plk1 PBD FP 46 | Redox H2O2 DR inactive
COC(=O)c1sccc1NC(=S)N1CC(C)CC(C)C1 (centres undefined)	none
COc1ccc2c(CC(=O)Nc3ccc(OC)c(NS(=O)(=O)c4ccc(F)cc4)c3)coc2c1	none
O=C(CCC1CCCCC1)N1CCN(Cc2ccc3c(c2)OCO3)CC1	none
CCC(C)c1ccc(NC(=O)C2CC2)cc1 (centres undefined)	Plk1 PBD FP 63 | Redox H2O2 DR inactive
O=C(Nc1ccccn1)C1CCN(S(=O)(=O)c2cccc3nonc23)CC1	Plk1 PBD FP 36 | Redox H2O2 DR inactive
CCC(=O)N1CCc2cc(Br)cc(S(=O)(=O)CCC(=O)NCC3CCCO3)c21 (centres undefined)	PTPN22 act 49 | LYP act confirm inactive
COC(=O)CCc1c(C)[nH]c(=S)[nH]c1=O	Plk1 PBD FP 45 | Redox H2O2 DR inactive
CCC(=O)Nc1ccc2nc(SCC(=O)N3CCCC3)sc2c1	none
CC(C)(C)NC(=O)Cn1ccc(=N)c2ccccc21	PTPN22 act 45 | LYP act confirm inactive
Nc1cc2nsnc2cc1Br	Plk1 PBD FP 118 | Redox H2O2 DR 13
CCOC(=O)c1ccc(NC(=O)COc2ccc(S(=O)(=O)NC(C)(C)C)cc2)cc1	none
CC1=C(C(N)=O)C(c2cccnc2)n2nc(SCc3ccccc3Cl)nc2N1 (centres undefined)	PTPN22 act 46 | LYP act confirm inactive
CCOC(=O)c1c(C)n(C)c2ccc(OCC(O)Cn3c(C)nc4ccccc43)cc12 (centres undefined)	none
COc1ccc(S(=O)(=O)N(C)CC(=O)Nc2ccccc2C(F)(F)F)cc1Cl	none
CC1CCCN(c2ccc(/C=C(\C#N)c3nn(-c4ccccc4)c(N)c3C#N)cc2[N+](=O)[O-])C1 (centres undefined)	none
Cc1ccc(S(=O)(=O)C(C)C(=O)c2ccc3c(c2)OCCO3)cc1 (centres undefined)	none
CCC(=O)N1CCN(c2ccc(NC(=O)c3ccc4c(c3)OCO4)cc2)CC1	Plk1 PBD FP 44 | Redox H2O2 DR inactive
CCOC(=O)CSCc1c(C#N)c2ccccc2n1C	PTPN22 act 40 | LYP act confirm inactive
